ChEMBL document CHEMBL5724796, “Tm Shift (DSF) assay results for EUbOPEN Chemogenomics Library” (2024)
Non-standard residues stand in square brackets, D forms with d. Residues, ends and D or L forms follow the SMILES beside them. *: point of attachment. Benzoyl(4-tBu) = CC(C)(C)c1ccc(C(=O)*)cc1; Lys(Et2) = CCN(CC)CCCC[C@H](N)C(=O)O; Cbz = O=C(OCc1ccccc1)*; CH2Cl = ClC*; CH2F = FC*

Each compound was assayed against Bromodomain-containing protein 4 (Homo sapiens) (UniProt O60885). Details: Compound concentration 20.0 uM.
Compound O=C(NCC1CCOCC1)c1n[nH]cc1NC(=O)c1c(F)cccc1F has a ΔTm of -2 °C.
Compound Oc1ccc(-c2c(-c3ccccc3)nn3c(C(F)(F)F)cc(C(F)(F)F)nc23)cc1 has a ΔTm of -1.27 °C.
Compound CNC(=O)O[C@H]1COc2ccc(N3CCN(C4COC4)CC3)cc2[C@@H]1NC(=O)c1ccc(F)cc1 has a ΔTm of -1.16 °C.
With CN(CCCCCCNc1ccnc2cc(Cl)ccc12)CCCCCCNc1ccnc2cc(Cl)ccc12 the ΔTm was 2.96 °C.
COc1cc(-c2cn(C)c(=O)c3cnccc23)cc(OC)c1CN(C)CC(=O)NCCOCCOCCNc1cccc2c1C(=O)N(C1CCC(=O)NC1=O)C2=O (centres undefined) was tested, and the ΔTm was -1.54 °C.
In the case of CC(C)c1c(-c2cnn(C(C)(C)C)c2)[nH]c2c(C#N)cnn2c1=O, the ΔTm was -1.11 °C.
For CS(=O)(=O)c1ccc(-c2nnc(C=Cc3nnc(-c4ccc(C#N)cc4)o3)n2-c2ccccc2Cl)nc1, the ΔTm was -3.09 °C.
O=C(N1CCCCC1c1ccccc1)n1cc(-c2ccc(-c3cccc(CO)c3)cc2)nn1 (centres undefined) showed a ΔTm of -2.31 °C.
Work on CS(=O)(=O)c1ccc(Oc2cc(F)cc(C#N)c2)c2c1C(O)C(F)C2 (centres undefined) yielded a ΔTm of -2.49 °C.
With NS(=O)(=O)c1cc(-c2nnn[nH]2)c(NCc2cccs2)cc1Cl the ΔTm was -1.05 °C.
Work on CCn1nc(C2CC2)cc1Nc1nc(C(=O)NC)nc2[nH]c3cc(-c4c(C)noc4C)c(OC)cc3c12 yielded a ΔTm of 8.71 °C.
For COCCOCCn1nc2c(c1C)-c1c(Cl)ccc3c1c(C)c(C(=O)O)n3CCCOc1cc(cc3c(F)c(Cl)ccc13)CCc1cc(nn1C)CSC2, the ΔTm was -3.74 °C.
With CN(CC[C@@H](Oc1ccc(-c2ccccc2)cc1)c1ccc(F)cc1)CC(=O)O the ΔTm was -0.22 °C.
Cc1ccsc1C(=CCCN1CCC[C@@H](C(=O)O)C1)c1sccc1C gave a ΔTm of 0.65 °C.
O=C1Nc2ccccc2C2(CCN(CC(Cc3ccccc3)Nc3nc4ccc(F)cc4s3)CC2)N1 (centres undefined) gave a ΔTm of -4.21 °C.
CCCOc1cccc(Oc2cc3c(cc2NS(=O)(=O)c2cccc(C(=O)NCCOCCOCCOCC(=O)N[C@H](C(=O)N4C[C@H](O)C[C@H]4C(=O)NCc4ccc(-c5scnc5C)cc4)C(C)(C)C)c2)n(C)c(=O)n3C)c1 gave a ΔTm of -8.44 °C.
CN(CCC(Oc1ccc(-c2ccccc2)cc1)c1ccc(F)cc1)CC(=O)O (centres undefined) gave a ΔTm of 2.4 °C.
C[C@]1(c2nc3c(C(N)=O)cccc3[nH]2)CCCN1 showed a ΔTm of -2.57 °C.
CCN(CC)CCCC[C@H](NC(=O)[C@H](CC(C)C)NC(=O)[C@H](C)NC(=O)[C@H](Cc1ccccc1)NC(=O)c1ccc(C(C)(C)C)cc1)C(=O)N[C@@H](CO)C(=O)OC ({Benzoyl(4-tBu)}-FAL[Lys(Et2)]S-OMe) was tested, and the ΔTm was -1.71 °C.
Work on CN1CC(=O)N2[C@H](c3ccc4c(c3)OCO4)c3[nH]c4ccccc4c3C[C@@H]2C1=O yielded a ΔTm of -3.03 °C.
With CC(=O)N[C@@H](Cc1ccccc1)C(=O)N[C@@H](CC(C)C)C(=O)N[C@H](C(=O)N[C@@H](CC(=O)O)C(=O)CCl)[C@@H](C)O (Ac-FLTD-CH2Cl) the ΔTm was -2.88 °C.
CCOC(=O)Oc1c(OC)cc(C(=O)O[C@H]2C[C@H]3CN4CCc5c([nH]c6cc(OC)ccc56)[C@@H]4C[C@H]3[C@@H](C(=O)OC)[C@@H]2OC)cc1OC was tested, and the ΔTm was -2.32 °C.
For COC(=O)CC[C@H](NC(=O)[C@H](C)NC(=O)OCc1ccccc1)C(=O)N[C@H](C(=O)N[C@@H](CC(=O)OC)C(=O)CF)C(C)C (Cbz-AE(OMe)VD(OMe)-CH2F), the ΔTm was -1.14 °C.
CCN(c1cc(-c2ccc(CN3CCOCC3)cc2)cc(C(=O)NCc2c(C)cc(C)[nH]c2=O)c1C)C1CCOCC1 was tested, and the ΔTm was -1.59 °C.
Compound Cc1cccc(N/N=C(\C(=O)c2cccs2)C(=O)C(F)(F)F)c1 has a ΔTm of -1.9 °C.
For CCN(CC)c1ccc(C2=NNC(=O)C[C@H]2C)cc1[N+](=O)[O-], the ΔTm was 0.2 °C.
Compound CCC(=O)N1CCOc2c(cc(-c3cc(OC)cc(OC)c3)cc2C(=O)N[C@H]2CCCN(C)C2)C1 has a ΔTm of -0.15 °C.
CCN(C(=O)c1cc(F)ccc1Oc1cncnc1N1CC2(CCN(C[C@H]3CC[C@H](NS(=O)(=O)CC)CC3)CC2)C1)C(C)C gave a ΔTm of -2.35 °C.
Work on C[C@H](NC(=O)c1cn(C2(C#N)CC2)cn1)C(=O)Nc1nc(-c2cccc(-c3ccn(C)n3)c2)cs1 yielded a ΔTm of -1.99 °C.
With N#Cc1ccc(-c2c3n(c4cccnc24)CCN(C2CC2)C3=O)cc1F the ΔTm was -3.17 °C.
CC1(C)Cn2nc(-c3ccc(F)cn3)c(-c3ccnc4[nH]ncc34)c2CO1 gave a ΔTm of -1.54 °C.
For O=C(NCCCOc1ccc2[nH]c(=O)ccc2c1)N(C1CC1)[C@@H]1CCCC[C@H]1O, the ΔTm was -0.85 °C.
Work on CC(C)(C)OC(=O)NCCCCCN(CCc1ccccc1)C(=O)n1cc(-c2ccc(OC(F)(F)F)cc2)nn1 yielded a ΔTm of -3.63 °C.
CCCCCCNC(=O)n1cc(F)c(=O)[nH]c1=O was tested, and the ΔTm was -1.76 °C.
Work on CNC(=O)N1CCc2c(c(N3CCCc4cc(-c5cnn(C)c5)c(C(F)F)cc43)nn2C2CCOCC2)C1 yielded a ΔTm of 1.4 °C.
CNCC[C@@H](Oc1ccccc1C)c1ccccc1 showed a ΔTm of -2.85 °C.
CC1C(C#N)=C(N)OC2=C1C(=O)CC(c1cccc3ccccc13)C2 (centres undefined) was tested, and the ΔTm was -2.09 °C.
In the case of Cn1nc2c(=O)n(CC3(O)CCN(C(=O)C[C@H](c4ccccc4)C(F)(F)F)CC3)cnc2c1-c1ccc(CN)cc1, the ΔTm was -2.51 °C.
For CCCCCCCCCCCCC/C=C/[C@@H](O)[C@H](CO)NC(=O)CCl, the ΔTm was -0.55 °C.
